For 34 molecules, Potency results are on record in PubChem BioAssay AID1508622 (National Center for Advancing Translational Sciences (NCATS), 2021).

More than one record can exist for a structure, and the calls need not agree. The source made the active and inactive calls. A call without a number means that no potency is given here. Calls follow the shape of the dose curve; as a rule, active = well fitted activation curve with a large enough effect; inconclusive = small, poorly fitted or top-dose-only effect; inactive = no such curve, though single readings can be large or run the other way.

The nature of this experiment: Confirmatory qHTS for Identification of Small Molecule Activators of Huntingtin-Antisense Promoter Activity. The settings on record: HEK293 HTT-AS promoter firefly luciferase reporter, 24 h; series mostly up to 57.5 µM. In short, it runs like this:
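HEK293 luciferase reporter cells, 2,500/well, cultured 24 h, then exposed to compounds at up to 57.5 uM final for 24 h at 37C. Firefly luciferase luminescence read; normalized to vehicle (0%) and zero RLU (-100%).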
Background: qHTS replaces the single test concentration by a dilution series.
Potency is read from the fitted curve at half-maximal effect.

Consider `O=C1CCCc2cc(S(=O)(=O)NCC3CCC(C(=O)Nc4ccccc4F)CC3)ccc2N1` (centres undefined), for which the Potency entry is “inactive”.
Consider `COc1cc(OC)c(N(C)C(=O)c2cn(C3CCCC3)c(=O)c3c2c2ccccc2n3C)cc1Cl`, for which the Potency result is “inactive”.
Under `CCCCCN1C(C(=O)c2ccccc2)=C(OC(=O)CC)c2ccccc2S1(=O)=O` stands “inactive”.
Take `COc1cc(CNc2ccc3[nH]c(=O)[nH]c3c2)cc(Br)c1OCc1ccc(F)cc1`: the Potency entry was “inactive”.
`Cc1cc(NC(=O)c2cc(-c3ccc(F)cc3)on2)nn1Cc1ccc(Cl)cc1`: the Potency entry was “inactive”.
Take `Cc1cc(NC(=O)NCc2ccc3c(c2)CCN3C(=O)c2ccccc2)ccc1Br`: the Potency entry is “inactive”.
With `CCn1c(SCc2ccc(F)cc2Cl)nc(=O)c2c(C(=O)OC)cc(C3CC3)nc21`, the Potency entry was “inactive”.
Under `CC(=O)c1cccc(NS(=O)(=O)c2ccc3[nH]c4c(c3c2)CCCCC4)c1` stands “inactive”; under `Cc1nc(-c2ccc(Cl)cc2)sc1CCNC(=O)Cc1ccc(F)cc1`, “inactive”; under `CC1CCCCN1S(=O)(=O)c1ccc2c(c1)oc(=O)n2CC(=O)Nc1ccc(Cl)cc1` (centres undefined), “inactive”.
Consider `Cc1ccc2onc(CC(=O)Nc3cccc(C(F)(F)F)c3)c2c1`, for which the Potency result is “inactive”.
Take `O=C(CCCCCCC(=O)Nc1ccccc1)NO`: the Potency was 19 µM (active) and inactive.
Under `CCOc1ccc(S(=O)(=O)NCCc2csc(-c3ccc(Cl)cc3)n2)cc1` stands “inactive”; under `CN(C)c1ccc(C(=C2C=CC(=[N+](C)C)C=C2)c2ccc(N(C)C)cc2)cc1`, “inactive”.
Under `O=C(NCCSc1c(-c2ccccc2)[nH]c2ccccc12)c1ccc(S(=O)(=O)N2CCOCC2)cc1` stands “inactive”; under `CCOC(=O)c1cc2c(=O)n3ccccc3nc2n(Cc2ccco2)c1=NC(=O)c1cc(C)cc(C)c1`, “inactive”.
Under `O=C(NCC(c1ccccc1)c1ccccc1)c1nn(-c2ccccc2F)nc1CO` stands “inactive”; under `COc1ccccc1N1CCN(C(=O)C2CCCN(S(=O)(=O)c3ccc4c(c3)oc(=O)n4C)C2)CC1` (centres undefined), “inactive”.
Regarding `COc1ccc(-c2noc(C(C)NC(=O)c3ccco3)n2)cc1` (centres undefined), the Potency result is “inactive”.
Under `Cc1cccc(-n2c(-c3ccco3)nc3c(cnn3-c3ccccc3C)c2=O)c1` stands “inactive”.
Under `Cc1ccccc1NC(=O)c1c(NC(=O)C(F)(F)F)sc2c1CCCCC2` stands “inactive”.
Under `FC(F)(F)c1cccc(N2CCN(c3nc4ccccc4n4cnnc34)CC2)c1` stands “inactive”.
As to `O=C(NCc1cccc(Cl)c1)C1CCCN(c2nn3cc(-c4ccc(F)cc4)nc3s2)C1` (centres undefined), the Potency result was “inactive”.
`O=C(Nc1ccc(F)c(Cl)c1)C1CCN(S(=O)(=O)c2ccc3c(c2)CCCN3C(=O)C2CCC2)CC1`: the Potency entry was “inactive”.
In the case of `CCSc1ncc(Cl)c(C(=O)Nc2ccc(S(=O)(=O)N3CCC(C)CC3)cc2)n1`, the Potency entry is “inactive”.
For the molecule `CCCCOc1ccc(C(=O)Nc2ccc3c(c2)CCCN3S(=O)(=O)c2ccc(C)cc2)cc1`, the Potency result is “inactive”.
On to `COc1ccc(C(=O)NCC(c2cccnc2)N2CCc3ccccc32)cc1` (centres undefined), for which the Potency result was “inactive”.
In the case of `CCc1ccc(NC(=O)c2ccc(F)c(S(=O)(=O)N3CCc4ccccc4C3)c2)cc1`, the Potency result is “inactive”.
In the case of `O=C(NC1CCCCC1)c1ccc(CSc2nc3cccnc3n2Cc2cccc(F)c2)cc1`, the Potency entry is “inactive”.
Take `CCCCN(C)C(=O)C1CCCN(c2ncnc3onc(C)c23)C1` (centres undefined): the Potency result is “inactive”.
`COc1ccc(S(=O)(=O)N2CCC(c3nnnn3-c3ccccc3)CC2)cc1OC`: the Potency result was “inactive”.
Regarding `Cc1ccc(C(=O)Nc2nnc(SCc3cc(=O)c4c(C)ccc(C)c4[nH]3)s2)cc1`, the Potency entry is “inactive”.
On to `Cc1cccc(Cn2c(SCc3ccc(C(=O)N4CCCCCC4)cc3)nc3ccncc32)c1`, for which the Potency result was “inactive”.
Regarding `Cc1ccccc1-c1ccnc2c(-c3ccc(F)cc3)c(C)nn12`, the Potency result was “inactive”.
